# Reference: the supplement of paper PMC4466140
# B1: unnamed (peptide)
# chain: LLRRTIPKRPFYHVL
# B2: unnamed (peptide)
# chain: HRRRRVFSIPSLKSI
# Biological target: AgAbp1
# Assay: SPOT peptide array binding signal intensity (averaged, normalized) (arbitrary units (background-subtracted, floor 0; scale differs between SH3 domains)); higher = stronger binding of the SH3 domain to the peptide
# Procedure, shortened: (§1)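 GST-SH3 fusions from four yeast species, purified on glutathione Sepharose, were incubated at 10 μg/ml overnight at 4°C on membranes of synthetic 15-mer peptides in which cysteines were replaced with serines. Binding signal is the normalized, background-subtracted spot intensity averaged over replicates, in domain-specific arbitrary units.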
row,Binder,SPOT peptide array binding signal intensity
1,B1,66.5
2,B2,65.5

# Biological target: AgBbc1
# Assay: as above
# Procedure, shortened: as §1
row,Binder,SPOT peptide array binding signal intensity
1,B1,73.8
2,B2,88.2

# Biological target: AgBem1-D1
# Assay: as above
# Procedure, shortened: as §1
row,Binder,SPOT peptide array binding signal intensity
1,B1,44.5
2,B2,426

# Biological target: AgBzz1-D1
# Assay: as above
# Procedure, shortened: as §1
row,Binder,SPOT peptide array binding signal intensity
1,B1,13
2,B2,45

# Biological target: AgBzz1-D2
# Assay: as above
# Procedure, shortened: as §1
row,Binder,SPOT peptide array binding signal intensity
1,B1,200
2,B2,28.5

# Biological target: AgCyk3
# Assay: as above
# Procedure, shortened: as §1
row,Binder,SPOT peptide array binding signal intensity
1,B1,≤ 0
2,B2,18

# Biological target: AgFus1
# Assay: as above
# Procedure, shortened: as §1
row,Binder,SPOT peptide array binding signal intensity
1,B1,295
2,B2,1100

# Biological target: AgHof1
# Assay: as above
# Procedure, shortened: as §1
row,Binder,SPOT peptide array binding signal intensity
1,B1,11.5
2,B2,117

# Biological target: AgHse1
# Assay: as above
# Procedure, shortened: as §1
row,Binder,SPOT peptide array binding signal intensity
1,B1,828
2,B2,2250

# Biological target: AgLsb1
# Assay: as above
# Procedure, shortened: as §1
row,Binder,SPOT peptide array binding signal intensity
1,B1,1
2,B2,51.2

# Biological target: AgLsb4
# Assay: as above
# Procedure, shortened: as §1
row,Binder,SPOT peptide array binding signal intensity
1,B1,79
2,B2,264

# Biological target: AgMyo5
# Assay: as above
# Procedure, shortened: as §1
row,Binder,SPOT peptide array binding signal intensity
1,B1,≤ 0
2,B2,6

# Biological target: AgNbp2
# Assay: as above
# Procedure, shortened: as §1
row,Binder,SPOT peptide array binding signal intensity
1,B1,121
2,B2,470

# Biological target: AgRvs167
# Assay: as above
# Procedure, shortened: as §1
row,Binder,SPOT peptide array binding signal intensity
1,B1,4.5
2,B2,15.8

# Biological target: AgSho1
# Assay: as above
# Procedure, shortened: as §1
row,Binder,SPOT peptide array binding signal intensity
1,B1,59
2,B2,168

# Biological target: AgSla1-D1-D2
# Assay: as above
# Procedure, shortened: as §1
row,Binder,SPOT peptide array binding signal intensity
1,B1,108
2,B2,776

# Biological target: AgSla1-D3
# Assay: as above
# Procedure, shortened: as §1
row,Binder,SPOT peptide array binding signal intensity
1,B1,0.5
2,B2,11

# Biological target: CaAbp1-D1
# Assay: as above
# Procedure, shortened: as §1
row,Binder,SPOT peptide array binding signal intensity
1,B1,604
2,B2,703

# Biological target: CaAbp1-D2
# Assay: as above
# Procedure, shortened: as §1
row,Binder,SPOT peptide array binding signal intensity
1,B1,775
2,B2,734

# Biological target: CaBbc1
# Assay: as above
# Procedure, shortened: as §1
row,Binder,SPOT peptide array binding signal intensity
1,B1,427
2,B2,198

# Biological target: CaBem1-D1
# Assay: as above
# Procedure, shortened: as §1
row,Binder,SPOT peptide array binding signal intensity
1,B1,8.5
2,B2,100

# Biological target: CaBzz1-D1
# Assay: as above
# Procedure, shortened: as §1
row,Binder,SPOT peptide array binding signal intensity
1,B1,71.5
2,B2,60

# Biological target: CaBzz1-D2
# Assay: as above
# Procedure, shortened: as §1
row,Binder,SPOT peptide array binding signal intensity
1,B1,39.5
2,B2,69

# Biological target: CaCyk3
# Assay: as above
# Procedure, shortened: as §1
row,Binder,SPOT peptide array binding signal intensity
1,B1,156
2,B2,75

# Biological target: CaFus1
# Assay: as above
# Procedure, shortened: as §1
row,Binder,SPOT peptide array binding signal intensity
1,B1,314
2,B2,1310

# Biological target: CaHof1
# Assay: as above
# Procedure, shortened: as §1
row,Binder,SPOT peptide array binding signal intensity
1,B1,0.5
2,B2,0.5

# Biological target: CaHse1
# Assay: as above
# Procedure, shortened: as §1
row,Binder,SPOT peptide array binding signal intensity
1,B1,22
2,B2,232

# Biological target: CaLsb1
# Assay: as above
# Procedure, shortened: as §1
row,Binder,SPOT peptide array binding signal intensity
1,B1,0.5
2,B2,2.5

# Biological target: CaLsb4
# Assay: as above
# Procedure, shortened: as §1
row,Binder,SPOT peptide array binding signal intensity
1,B1,94.5
2,B2,196

# Biological target: CaMyo5
# Assay: as above
# Procedure, shortened: as §1
row,Binder,SPOT peptide array binding signal intensity
1,B1,0.5
2,B2,3.5

# Biological target: CaNbp2
# Assay: as above
# Procedure, shortened: as §1
row,Binder,SPOT peptide array binding signal intensity
1,B1,262

# Biological target: CaRvs167
# Assay: as above
# Procedure, shortened: as §1
row,Binder,SPOT peptide array binding signal intensity
1,B1,48.2

# Biological target: CaRvs167-3
# Assay: as above
# Procedure, shortened: as §1
row,Binder,SPOT peptide array binding signal intensity
1,B1,92

# Biological target: CaSho1
# Assay: as above
# Procedure, shortened: as §1
row,Binder,SPOT peptide array binding signal intensity
1,B1,608

# Biological target: CaSla1-D1-D2
# Assay: as above
# Procedure, shortened: as §1
row,Binder,SPOT peptide array binding signal intensity
1,B1,140

# Biological target: CaSla1-D3
# Assay: as above
# Procedure, shortened: as §1
row,Binder,SPOT peptide array binding signal intensity
1,B1,3

# Biological target: ScAbp1
# Assay: as above
# Procedure, shortened: as §1
row,Binder,SPOT peptide array binding signal intensity
1,B1,23.5

# Biological target: ScBbc1
# Assay: as above
# Procedure, shortened: as §1
row,Binder,SPOT peptide array binding signal intensity
1,B1,25.5

# Biological target: ScBem1-D1
# Assay: as above
# Procedure, shortened: as §1
row,Binder,SPOT peptide array binding signal intensity
1,B1,7

# Biological target: ScBzz1-D1
# Assay: as above
# Procedure, shortened: as §1
row,Binder,SPOT peptide array binding signal intensity
1,B1,3.5

# Biological target: ScBzz1-D2
# Assay: as above
# Procedure, shortened: as §1
row,Binder,SPOT peptide array binding signal intensity
1,B1,13

# Biological target: ScCyk3
# Assay: as above
# Procedure, shortened: as §1
row,Binder,SPOT peptide array binding signal intensity
1,B1,26

# Biological target: ScFus1
# Assay: as above
# Procedure, shortened: as §1
row,Binder,SPOT peptide array binding signal intensity
1,B1,307

# Biological target: ScHof1
# Assay: as above
# Procedure, shortened: as §1
row,Binder,SPOT peptide array binding signal intensity
1,B1,1.5

# Biological target: ScHse1
# Assay: as above
# Procedure, shortened: as §1
row,Binder,SPOT peptide array binding signal intensity
1,B1,898

# Biological target: ScLsb1
# Assay: as above
# Procedure, shortened: as §1
row,Binder,SPOT peptide array binding signal intensity
1,B1,44.2

# Biological target: ScLsb2
# Assay: as above
# Procedure, shortened: as §1
row,Binder,SPOT peptide array binding signal intensity
1,B1,13

# Biological target: ScLsb3
# Assay: as above
# Procedure, shortened: as §1
row,Binder,SPOT peptide array binding signal intensity
1,B1,855

# Biological target: ScLsb4
# Assay: as above
# Procedure, shortened: as §1
row,Binder,SPOT peptide array binding signal intensity
1,B1,18.5

# Biological target: ScMyo3
# Assay: as above
# Procedure, shortened: as §1
row,Binder,SPOT peptide array binding signal intensity
1,B1,0.5

# Biological target: ScMyo5
# Assay: as above
# Procedure, shortened: as §1
row,Binder,SPOT peptide array binding signal intensity
1,B1,≤ 0

# Biological target: ScNbp2
# Assay: as above
# Procedure, shortened: as §1
row,Binder,SPOT peptide array binding signal intensity
1,B1,343

# Biological target: ScPex13
# Assay: as above
# Procedure, shortened: as §1
row,Binder,SPOT peptide array binding signal intensity
1,B1,110

# Biological target: ScRvs167
# Assay: as above
# Procedure, shortened: as §1
row,Binder,SPOT peptide array binding signal intensity
1,B1,612

# Biological target: ScSho1
# Assay: as above
# Procedure, shortened: as §1
row,Binder,SPOT peptide array binding signal intensity
1,B1,357

# Biological target: ScSla1-D1-D2
# Assay: as above
# Procedure, shortened: as §1
row,Binder,SPOT peptide array binding signal intensity
1,B1,146

# Biological target: ScSla1-D3
# Assay: as above
# Procedure, shortened: as §1
row,Binder,SPOT peptide array binding signal intensity
1,B1,2

# Biological target: SpAbp1-D1
# Assay: as above
# Procedure, shortened: as §1
row,Binder,SPOT peptide array binding signal intensity
1,B1,402

# Biological target: SpBbc1
# Assay: as above
# Procedure, shortened: as §1
row,Binder,SPOT peptide array binding signal intensity
1,B1,5

# Biological target: SpBzz1-D1
# Assay: as above
# Procedure, shortened: as §1
row,Binder,SPOT peptide array binding signal intensity
1,B1,76

# Biological target: SpBzz1-D2
# Assay: as above
# Procedure, shortened: as §1
row,Binder,SPOT peptide array binding signal intensity
1,B1,≤ 0

# Biological target: SpCyk3
# Assay: as above
# Procedure, shortened: as §1
row,Binder,SPOT peptide array binding signal intensity
1,B1,≤ 0

# Biological target: SpHof1
# Assay: as above
# Procedure, shortened: as §1
row,Binder,SPOT peptide array binding signal intensity
1,B1,73

# Biological target: SpHof1-2
# Assay: as above
# Procedure, shortened: as §1
row,Binder,SPOT peptide array binding signal intensity
1,B1,3.25

# Biological target: SpHof1-3
# Assay: as above
# Procedure, shortened: as §1
row,Binder,SPOT peptide array binding signal intensity
1,B1,401

# Biological target: SpHse1
# Assay: as above
# Procedure, shortened: as §1
row,Binder,SPOT peptide array binding signal intensity
1,B1,372

# Biological target: SpLsb1
# Assay: as above
# Procedure, shortened: as §1
row,Binder,SPOT peptide array binding signal intensity
1,B1,36.5

# Biological target: SpLsb4
# Assay: as above
# Procedure, shortened: as §1
row,Binder,SPOT peptide array binding signal intensity
1,B1,463

# Biological target: SpMyo1
# Assay: as above
# Procedure, shortened: as §1
row,Binder,SPOT peptide array binding signal intensity
1,B1,0.5

# Biological target: SpNbp2
# Assay: as above
# Procedure, shortened: as §1
row,Binder,SPOT peptide array binding signal intensity
1,B1,181

# Biological target: SpPex13
# Assay: as above
# Procedure, shortened: as §1
row,Binder,SPOT peptide array binding signal intensity
1,B1,1.5

# Biological target: SpRvs167
# Assay: as above
# Procedure, shortened: as §1
row,Binder,SPOT peptide array binding signal intensity
1,B1,227

# Biological target: SpSla1-D1-D2
# Assay: as above
# Procedure, shortened: as §1
row,Binder,SPOT peptide array binding signal intensity
1,B1,≤ 0

# Biological target: SpSla1-D3
# Assay: as above
# Procedure, shortened: as §1
row,Binder,SPOT peptide array binding signal intensity
1,B1,11
